Measured values: PubChem BioAssay (EPA / NIEHS)
Records with an inconclusive call do not appear. The source made the active and inactive calls. The calls were made as follows, unless noted: active = hit-call score of the fitted dose curve at least 0.9, where 1 is the maximum; inactive = score below 0.9.

Assays:
[1] = ATG_TAL_CIS: Attagene CIS-FACTORIAL HepG2 Assay for human TAL Basal Promoter (AID 2282966); settings: HepG2 Attagene cis-factorial TAL promoter reporter; actives raise or lower the signal;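 also: background control endpoint measuring basal TAL promoter reporter mRNA not a specific factor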
Outline: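 Fluorescence of labelled reporter cDNA fragments, resolved by capillary electrophoresis, gave the readout. Human HepG2 liver cells carried transiently transfected cis-element reporter units and were treated for 24 hours; activity was fitted bidirectionally against DMSO.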

[2] = ATG_TGFb_CIS: Attagene CIS-FACTORIAL HepG2 Assay for human Transforming Growth Factor (TGF) (AID 2282967); settings: HepG2 Attagene CIS TGFb reporter, mRNA transcription; actives raise or lower the signal
Outline: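 Multiplexed cis-reporter HepG2 system, 24 h treatment; mRNA induction read by fluorescence after RT-PCR and CE; DMSO negative control, bidirectional curve fitting.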

[3] = ATG_VDRE_CIS: Attagene CIS-FACTORIAL HepG2 Assay for human Vitamin D Receptor Element (VDRE) (AID 2282968); settings: HepG2 VDRE cis-reporter transcription, actives raise or lower the signal
Outline: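 RT-PCR/CE readout of reporter mRNA; HepG2, transient transfection, 24 h dosing; DMSO baseline; bidirectional analysis.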

[4] = biological target: Estrogen receptor (Homo sapiens) (UniProt P03372); assay: ATG_ERa_TRANS: Attagene TRANS-FACTORIAL HepG2 Assay for human Estrogen Receptor alpha (ERa) (AID 2282970; active = hit-call score of the fitted dose curve at least 0.9, where 1 is the maximum); settings: HepG2 Attagene TRANS ERa GAL4 reporter, mRNA
Chain of Estrogen receptor (Homo sapiens) (P03372 whole entry, looked up, the tested form may be a part): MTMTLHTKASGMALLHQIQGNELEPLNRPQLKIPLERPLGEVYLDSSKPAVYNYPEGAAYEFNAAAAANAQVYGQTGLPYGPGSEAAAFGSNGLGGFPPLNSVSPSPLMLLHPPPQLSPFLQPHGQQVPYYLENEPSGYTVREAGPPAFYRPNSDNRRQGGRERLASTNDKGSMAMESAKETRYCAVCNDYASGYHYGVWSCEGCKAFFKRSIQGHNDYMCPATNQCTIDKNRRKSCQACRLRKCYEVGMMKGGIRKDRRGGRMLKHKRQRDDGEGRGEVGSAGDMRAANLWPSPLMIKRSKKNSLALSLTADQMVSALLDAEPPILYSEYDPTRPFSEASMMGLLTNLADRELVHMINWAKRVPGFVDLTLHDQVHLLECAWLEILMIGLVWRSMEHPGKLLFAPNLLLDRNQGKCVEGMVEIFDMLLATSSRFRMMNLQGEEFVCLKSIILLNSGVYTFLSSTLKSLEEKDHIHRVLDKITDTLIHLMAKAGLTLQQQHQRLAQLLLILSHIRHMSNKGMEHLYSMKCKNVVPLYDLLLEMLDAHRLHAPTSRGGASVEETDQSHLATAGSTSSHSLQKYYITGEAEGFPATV
Outline: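 Human liver HepG2, transient transfection of multiple GAL4-UAS reporter units; TRANS format (exogenous NR-Gal4 chimera). 24 h dosing. Readout: reporter mRNA, RT-PCR, 6-FAM primer extension, HpaI digest, capillary electrophoresis. Positive direction vs DMSO.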

[5] = biological target: X-box-binding protein 1 (Homo sapiens) (UniProt P17861); assay: ATG_Xbp1_CIS: Attagene CIS-FACTORIAL HepG2 Assay for human X-box Binding Protein 1 (XBP1) (AID 2282972); settings: HepG2 XBP1 cis-element reporter, Attagene multiplex; actives raise or lower the signal
Chain of X-box-binding protein 1 (Homo sapiens) (P17861 whole entry, looked up, the tested form may be a part): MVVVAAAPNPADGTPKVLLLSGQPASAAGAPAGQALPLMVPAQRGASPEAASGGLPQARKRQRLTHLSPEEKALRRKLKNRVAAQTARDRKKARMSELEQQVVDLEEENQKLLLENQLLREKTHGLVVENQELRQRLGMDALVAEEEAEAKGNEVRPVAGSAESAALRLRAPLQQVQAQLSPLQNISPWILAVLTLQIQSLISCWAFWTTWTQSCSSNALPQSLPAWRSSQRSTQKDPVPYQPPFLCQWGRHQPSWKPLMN
Outline: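 Fluorescence-labelled cDNA fragments from reporter transcripts, separated by capillary electrophoresis, give the signal. Source: HepG2 cells transfected with promoter-driven reporter units, harvested 24 h post-dose. DMSO served as reference for bidirectional curve fitting.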

[6] = ATG_GAL4_TRANS: Attagene TRANS-FACTORIAL HepG2 Assay for GAL4 (Internal Marker) (AID 2282976; active = hit-call score of the fitted dose curve at least 0.9, where 1 is the maximum); settings: HepG2 Attagene TRANS GAL4 internal marker reporter
Outline: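 First, HepG2 cells were transfected with reporter units under GAL4-UAS control. Next, they were treated with chemical for 24 h. Finally, RNA was reverse-transcribed, PCR-amplified, FAM-labelled and resolved by capillary electrophoresis, with induction scored against DMSO.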

[7] = biological target: Estrogen-related receptor gamma (Homo sapiens) (UniProt P62508); assay: ATG_ERRg_TRANS: Attagene TRANS-FACTORIAL HepG2 Assay for human Estrogen-Related Receptor gamma (ERRg) (AID 2282977; active = hit-call score of the fitted dose curve at least 0.9, where 1 is the maximum;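 also: hits increase reporter signal over DMSO so potencies reflect activators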); settings: HepG2 Attagene TRANS reporter, ERRg transactivation
Chain of Estrogen-related receptor gamma (Homo sapiens) (P62508 whole entry, looked up, the tested form may be a part): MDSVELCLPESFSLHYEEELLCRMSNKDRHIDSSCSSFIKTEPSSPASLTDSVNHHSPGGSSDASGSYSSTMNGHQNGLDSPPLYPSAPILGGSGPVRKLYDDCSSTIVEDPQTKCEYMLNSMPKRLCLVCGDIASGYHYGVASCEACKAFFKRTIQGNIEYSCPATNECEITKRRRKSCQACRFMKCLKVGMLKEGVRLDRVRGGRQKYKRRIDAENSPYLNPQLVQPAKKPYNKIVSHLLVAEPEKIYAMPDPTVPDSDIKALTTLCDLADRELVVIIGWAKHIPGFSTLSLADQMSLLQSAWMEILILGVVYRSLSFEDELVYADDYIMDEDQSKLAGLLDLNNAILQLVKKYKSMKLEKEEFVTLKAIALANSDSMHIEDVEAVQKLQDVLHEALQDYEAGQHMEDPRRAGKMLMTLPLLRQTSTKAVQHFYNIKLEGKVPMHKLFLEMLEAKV
Outline: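 Transfect HepG2 with multiple GAL4-UAS reporter transcription units; dose chemicals 24 h; isolate RNA, reverse-transcribe with oligo(dT), PCR-amplify, label with 6-FAM, digest with HpaI; size fragments by capillary electrophoresis. DMSO serves as negative control.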

[8] = ATG_M_19_TRANS: Attagene TRANS-FACTORIAL HepG2 Assay for M19 Transcription Factor (Internal Marker) (AID 2282974; active = hit-call score of the fitted dose curve at least 0.9, where 1 is the maximum); settings: HepG2 Attagene TRANS-FACTORIAL M19 internal marker reporter
Outline: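 Transfected HepG2 (GAL4-UAS MRTUs), 24 h compound, TriZol RNA, DNase-treated RT, reporter PCR, FAM label, HpaI digest, CE fluorescence; gain vs DMSO.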

[9] = biological target: Steroid hormone receptor ERR1 (Homo sapiens) (UniProt P11474); assay: ATG_ERRa_TRANS: Attagene TRANS-FACTORIAL HepG2 Assay for human Estrogen-Related Receptor alpha (ERRa) (AID 2282971; active = hit-call score of the fitted dose curve at least 0.9, where 1 is the maximum); settings: HepG2 Attagene TRANS reporter, ERRa transactivation
Chain of Steroid hormone receptor ERR1 (Homo sapiens) (P11474 whole entry, looked up, the tested form may be a part): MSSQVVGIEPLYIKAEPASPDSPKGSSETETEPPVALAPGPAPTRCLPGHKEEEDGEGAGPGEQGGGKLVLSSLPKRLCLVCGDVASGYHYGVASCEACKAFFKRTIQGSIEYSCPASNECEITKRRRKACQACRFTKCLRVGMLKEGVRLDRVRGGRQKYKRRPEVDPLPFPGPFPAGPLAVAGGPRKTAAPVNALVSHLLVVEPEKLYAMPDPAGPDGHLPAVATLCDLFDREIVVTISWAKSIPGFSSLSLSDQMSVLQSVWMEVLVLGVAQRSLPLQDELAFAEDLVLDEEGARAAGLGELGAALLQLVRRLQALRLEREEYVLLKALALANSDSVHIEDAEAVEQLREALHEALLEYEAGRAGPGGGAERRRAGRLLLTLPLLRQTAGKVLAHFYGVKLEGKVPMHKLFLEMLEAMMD
Outline: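 Reporter transcript induction was quantified by RT-PCR and capillary electrophoresis of FAM-labelled, HpaI-cut products after 24 h treatment of HepG2 cells carrying transiently transfected GAL4-UAS reporter units and an exogenous ERRa-Gal4 fusion; activity scored as increase over DMSO.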

## CC(C)COC(=O)C=Cc1ccccc1
[1]
  outcome: inactive
[2]
  outcome: inactive
[3]
  outcome: inactive
[4]
  AC50: 71.6 µM (active)
[5]
  outcome: inactive
[6]
  outcome: inactive

## O=C1c2ccccc2C(=O)C1c1nc2ccccc2c(Br)c1O
[1]
  outcome: inactive
[2]
  AC50: 100 µM (active)
[3]
  AC50: 17.2 µM (active)
[4]
  outcome: inactive
[5]
  outcome: inactive
[6]
  outcome: inactive

## C=C(C)CCO
[1]
  outcome: inactive
[2]
  AC50: 0.316 µM (active)
[3]
  outcome: inactive
[4]
  outcome: inactive
[5]
  outcome: inactive
[6]
  outcome: inactive

## CCCCC(CC)COCC1CO1 (configuration not stated)
[1]
  outcome: inactive
[2]
  outcome: inactive
[3]
  outcome: inactive
[4]
  outcome: inactive
[5]
  outcome: inactive
[6]
  outcome: inactive
[7]
  outcome: inactive

## CC(C)(Oc1ccc(C2CC2(Cl)Cl)cc1)C(=O)O (configuration not stated)
[1]
  outcome: inactive
[2]
  outcome: inactive
[3]
  outcome: inactive
[4]
  outcome: inactive
[5]
  outcome: inactive
[8]
  outcome: inactive
[6]
  outcome: inactive

## CCCCCC(C)O (configuration not stated)
[1]
  outcome: inactive
[2]
  outcome: inactive
[3]
  outcome: inactive
[4]
  outcome: inactive
[5]
  outcome: inactive
[6]
  outcome: inactive

## O=S(=O)(O)c1ccccc1C=Cc1ccc(-c2ccc(C=Cc3ccccc3S(=O)(=O)O)cc2)cc1
[1]
  AC50: 32.4 µM (active)
[2]
  AC50: 57.8 µM (active)
[3]
  outcome: inactive
[4]
  outcome: inactive
[8]
  outcome: inactive

## Nc1ccc(-c2ccc(F)cc2)cc1
[1]
  outcome: inactive
[2]
  outcome: inactive
[3]
  outcome: inactive
[4]
  AC50: 26.9 µM (active)
[5]
  outcome: inactive
[8]
  outcome: inactive
[7]
  outcome: inactive

## C1CN(SSN2CCOCC2)CCO1
[1]
  outcome: inactive
[2]
  outcome: inactive
[3]
  outcome: inactive
[4]
  outcome: inactive
[5]
  outcome: inactive
[8]
  outcome: inactive
[7]
  outcome: inactive

## CC(C)C(=O)C(C)C
[1]
  outcome: inactive
[2]
  outcome: inactive
[3]
  AC50: 55.2 µM (active)
[9]
  outcome: inactive
[5]
  AC50: 34.7 µM (active)
[8]
  outcome: inactive

## c1ccc(CNCc2ccccc2)cc1
[1]
  outcome: inactive
[2]
  outcome: inactive
[3]
  outcome: inactive
[4]
  outcome: inactive
[5]
  outcome: inactive
[6]
  outcome: inactive

## CC(=O)OCC(=O)[C@@]12N=C(C)O[C@@H]1C[C@H]1[C@@H]3CCC4=CC(=O)C=C[C@]4(C)[C@H]3[C@@H](O)C[C@@]12C
[1]
  outcome: inactive
[2]
  outcome: inactive
[3]
  AC50: 25 µM (active)
[4]
  outcome: inactive
[5]
  outcome: inactive
[6]
  outcome: inactive

## CC/C=C\CCOC(=O)CCCCC
[1]
  outcome: inactive
[2]
  outcome: inactive
[3]
  outcome: inactive
[4]
  outcome: inactive
[8]
  outcome: inactive
[6]
  outcome: inactive

## O=S1(=O)OC(c2ccc(O)cc2)(c2ccc(O)cc2)c2ccccc21
[1]
  outcome: inactive
[2]
  outcome: inactive
[3]
  outcome: inactive
[4]
  AC50: 23.2 µM (active)
[5]
  outcome: inactive
[8]
  outcome: inactive
[7]
  outcome: inactive

## C#CC1(O)CC[C@H]2[C@@H]3CCC4=CCCC[C@@H]4[C@H]3CC[C@@]21C (some centres not stated)
[1]
  AC50: 16.8 µM (active)
[2]
  AC50: 9.28 µM (active)
[3]
  outcome: inactive
[4]
  AC50: 0.00914 µM (active)
[5]
  outcome: inactive
[6]
  outcome: inactive
[7]
  outcome: inactive

## CC1=CC[C@H]2C[C@@H]1C2(C)C
[1]
  outcome: inactive
[2]
  outcome: inactive
[3]
  outcome: inactive
[4]
  outcome: inactive
[5]
  outcome: inactive
[6]
  outcome: inactive

## Cn1c(=O)[nH]c2ncn(C)c2c1=O
[1]
  outcome: inactive
[2]
  outcome: inactive
[3]
  outcome: inactive
[4]
  outcome: inactive
[5]
  outcome: inactive
[6]
  outcome: inactive

## CCc1c(C(=O)O)c(=O)cnn1-c1ccc(Cl)cc1
[1]
  outcome: inactive
[2]
  outcome: inactive
[3]
  outcome: inactive
[4]
  outcome: inactive
[5]
  outcome: inactive
[6]
  outcome: inactive
[7]
  outcome: inactive

## O=[N+]([O-])C1(Br)COCOC1
[1]
  outcome: inactive
[2]
  outcome: inactive
[3]
  outcome: inactive
[4]
  outcome: inactive
[8]
  outcome: inactive
[6]
  outcome: inactive

## CC(=O)[C@@]1(O)CC[C@H]2[C@@H]3C[C@H](C)C4=CC(=O)C=C[C@]4(C)[C@@]3(F)[C@@H](O)C[C@@]21C
[1]
  outcome: inactive
[2]
  outcome: inactive
[3]
  outcome: inactive
[9]
  outcome: inactive
[5]
  outcome: inactive
[8]
  outcome: inactive

## OCCc1ccncc1
[1]
  outcome: inactive
[2]
  outcome: inactive
[3]
  outcome: inactive
[4]
  outcome: inactive
[5]
  outcome: inactive
[6]
  outcome: inactive

## CCCCCCCCCCc1ccccc1
[1]
  outcome: inactive
[2]
  outcome: inactive
[3]
  outcome: inactive
[4]
  outcome: inactive
[5]
  outcome: inactive
[6]
  outcome: inactive
[7]
  outcome: inactive

## C=C(C)C(=O)OCCOc1ccccc1
[1]
  outcome: inactive
[2]
  outcome: inactive
[3]
  outcome: inactive
[4]
  outcome: inactive
[5]
  outcome: inactive
[6]
  outcome: inactive
[7]
  outcome: inactive

## COCCCOCCCOC
[1]
  outcome: inactive
[2]
  outcome: inactive
[3]
  outcome: inactive
[9]
  outcome: inactive
[5]
  outcome: inactive
[8]
  outcome: inactive

## N[C@H]1C(O)O[C@H](CO)[C@H](O)[C@@H]1O (some centres not stated)
[1]
  outcome: inactive
[2]
  outcome: inactive
[3]
  outcome: inactive
[4]
  outcome: inactive
[5]
  outcome: inactive
[6]
  outcome: inactive
[7]
  outcome: inactive

## S=C(NC1CCCCC1)NC1CCCCC1
[1]
  outcome: inactive
[2]
  outcome: inactive
[3]
  outcome: inactive
[4]
  outcome: inactive
[5]
  outcome: inactive
[8]
  outcome: inactive
[7]
  outcome: inactive

## CC(CC=O)c1ccccc1 (configuration not stated)
[1]
  outcome: inactive
[2]
  outcome: inactive
[3]
  AC50: 7.03 µM (active)
[4]
  outcome: inactive
[5]
  outcome: inactive
[6]
  outcome: inactive
